Outcome and AC50 data for eight compounds are collected here from PubChem BioAssay (EPA / NIEHS).

Experiment [1] can be described thus: BSK_4H_Eotaxin3: BioMAP Diversity Plus: 4H Assay for Eotaxin 3 Biomarker Activity (AID 2283000).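 Note: CCL26 protein level quantified by ELISA in parallel with SRB cytotoxicity check.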 Conditions: primary human endothelial cells (HUVEC); actives raise or lower the signal. The method in brief:
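Eotaxin-3 (CCL26) levels were measured by ELISA in HUVEC primary cultures 24 h post-dosing. Gain or loss of signal was fitted in both directions, with DMSO serving as baseline and negative control.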

Experiment [2] has as its target human Peroxisome Proliferator-activated Receptor delta (PPARd), PPARD (gene 5467) (UniProt Q03181). The experiment in a line: ATG_PPARd_TRANS: Attagene TRANS-FACTORIAL HepG2 Assay for human Peroxisome Proliferator-activated Receptor delta (PPARd) (AID 2283002; active = hit-call score of the fitted dose curve at least 0.9, where 1 is the maximum). The method, boiled down:
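Read-out is induced reporter mRNA, quantified by RT-PCR with fluorescent labelling and capillary electrophoresis after 24 h dosing. Cells are HepG2 transiently carrying multiple GAL4-UAS reporter units driven by exogenous NR-GAL4 chimeras; DMSO serves as baseline.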

Read-out in experiment [3]: Intercellular Adhesion Molecule 1 (ICAM1), ICAM1 (gene 3383)
The experiment in a line: BSK_3C_ICAM1: BioMAP Diversity Plus: 3C Assay for Intercellular Adhesion Molecule 1 (ICAM1) Biomarker Activity (AID 2283003). To be noted: primary human endothelial cells (HUVEC); actives raise or lower the signal. The method, boiled down:
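ELISA readout of ICAM1 in human umbilical vein endothelial cells in the 3C system, taken 24 h post-dose. Gain or loss of signal versus DMSO was fitted in both directions, with SRB total-protein staining run in parallel.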

A short description of experiment [4]: BSK_3C_Proliferation: Cell Proliferation Assessment in the BioMAP Diversity Plus: 3C Assay (AID 2283006).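 For AC50: potency may reflect either rise or fall in cell number versus DMSO.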 To be noted: primary human endothelial cells (HUVEC). The method, boiled down: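 Proliferation as total protein: sulforhodamine B (0.1%) stain of TCA-fixed subconfluent human umbilical vein endothelial cells, absorbance 560 nm, 48 h after dosing. Activity fitted in both directions against DMSO baseline.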

Experiment [5] concerns the target Nuclear receptor subfamily 1 group I member 2 (Homo sapiens) (UniProt O75469). The experiment in a line: ATG_PXR_TRANS: Attagene TRANS-FACTORIAL HepG2 Assay for human Pregnane X Receptor (PXR) (AID 2283008; active = hit-call score of the fitted dose curve at least 0.9, where 1 is the maximum). The method in brief:
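Trans-factorial format: exogenous NR-Gal4 fusion activity, not endogenous factor, in transfected human HepG2 liver cells. After 24 h dosing, RNA isolated, reverse-transcribed, amplified and resolved by capillary electrophoresis; induction scored versus DMSO.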

Experiment [6] concerns the target human RAR-related Orphan Receptor gamma (RORg), RORC (gene 6097) (UniProt P51449). The experiment in a line: ATG_RORg_TRANS: Attagene TRANS-FACTORIAL HepG2 Assay for human RAR-related Orphan Receptor gamma (RORg) (AID 2283011; active = hit-call score of the fitted dose curve at least 0.9, where 1 is the maximum). The method, boiled down:
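HepG2 cells transiently transfected with GAL4-UAS reporter units and chimeric RORg-Gal4 construct; after 24 h chemical exposure, reporter mRNA measured by RT-PCR with fluorescent capillary electrophoresis, gain of signal fitted against DMSO.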

Experiment [7] concerns the target Retinoic acid receptor RXR-alpha (Homo sapiens) (UniProt P19793). The experiment in a line: ATG_RXRa_TRANS: Attagene TRANS-FACTORIAL HepG2 Assay for human Retinoid X Receptor alpha (RXRa) (AID 2283012; active = hit-call score of the fitted dose curve at least 0.9, where 1 is the maximum). The method in brief: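 TRANS format reporting activity of exogenous RXRa-Gal4 chimera in transiently transfected HepG2, 24 h exposure. Reporter transcripts quantified by RT-PCR with capillary electrophoresis, with gain of signal scored relative to DMSO.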

Experiment [8] has as its target human Retinoid X Receptor beta (RXRb), RXRB (gene 6257) (UniProt P28702). The experiment can be described thus: ATG_RXRb_TRANS: Attagene TRANS-FACTORIAL HepG2 Assay for human Retinoid X Receptor beta (RXRb) (AID 2283013; active = hit-call score of the fitted dose curve at least 0.9, where 1 is the maximum). The method, boiled down: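 Readout is reporter transcript induction after 24 h dosing. It is measured by RT-PCR of total RNA followed by fluorescent capillary electrophoresis. HepG2 liver cells carry transfected multiple reporter units driven by an exogenous RXRb-Gal4 fusion; activity is relative to DMSO.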

Read-out in experiment [9]: E-selectin (Homo sapiens) (UniProt P16581)
The experiment in a line: BSK_3C_Eselectin: BioMAP Diversity Plus: 3C Assay for Eselectin Biomarker Activity (AID 2283015).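 For Outcome: cell surface E-selectin protein quantified by ELISA 24 h after dosing.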 To be noted: primary human endothelial cells (HUVEC); actives raise or lower the signal. The method in brief:
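Primary human umbilical vein endothelial cells (3C system), read 24 h after compound addition; E-selectin measured by ELISA. Bidirectional curve fitting against DMSO baseline; cytotoxicity by parallel SRB total-protein staining.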

Read-out in experiment [10]: Interleukin-1 alpha (IL1a), IL1A (gene 3552)
The experiment in a line: BSK_BE3C_IL1a: BioMAP Diversity Plus: BE3C Assay for Interleukin-1 alpha (IL1a) Biomarker Activity (AID 2283016). To be noted: primary human bronchial epithelial cells; actives raise or lower the signal. The method, boiled down: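 IL-1a measured by ELISA after 24 h treatment of human primary bronchial epithelial cells, with gain or loss of signal fitted versus DMSO. Parallel cultures stained with SRB gauge overt cytotoxicity.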

Read-out in experiment [11]: Monocyte Chemoattractant Protein-1 (MCP1), CCL2 (gene 6347)
The experiment in a line: BSK_4H_MCP1: BioMAP Diversity Plus: 4H Assay for Monocyte Chemoattractant Protein-1 (MCP1) Biomarker Activity (AID 2283018). Conditions: primary human endothelial cells (HUVEC); actives raise or lower the signal. The method, boiled down: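 ELISA of MCP-1 (CCL2) 24 h after chemical dosing of HUVEC in the BioMAP 4H system. Gain or loss versus DMSO fitted; parallel SRB staining (560 nm) tracked overt cytotoxicity.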

Read-out in experiment [12]: Human Leukocyte Antigen - DR isotype (HLADR), HLA-DRA (gene 3122)
The experiment can be described thus: BSK_3C_HLADR: BioMAP Diversity Plus: 3C Assay for Human Leukocyte Antigen - DR isotype (HLADR) Biomarker Activity (AID 2283019). Conditions: primary human endothelial cells (HUVEC); actives raise or lower the signal. The method in brief: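 HUVEC monoculture, HLA-DR measured by ELISA 24 h after chemical dosing. Fitted bidirectionally against DMSO baseline; parallel SRB staining assessed cytotoxicity, with 3C proliferation read by SRB at 48 h.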

For experiment [13], the target named is Peroxisome proliferator-activated receptor gamma (Homo sapiens) (UniProt P37231). The experiment in a line: ATG_PPARg_TRANS: Attagene TRANS-FACTORIAL HepG2 Assay for human Peroxisome Proliferator-activated Receptor-gamma (PPARg) (AID 2283007; active = hit-call score of the fitted dose curve at least 0.9, where 1 is the maximum). The method in brief: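 After 24 h of chemical exposure, transfected HepG2 cells carrying PPARγ-Gal4 chimera reporter constructs are lysed for RNA. Reporter transcripts are measured by RT-PCR and capillary electrophoresis with fluorescent labelling, and gain of signal is fitted versus DMSO.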
Peroxisome proliferator-activated receptor gamma (Homo sapiens), sequence (P37231 whole entry, looked up, the tested form may be a part): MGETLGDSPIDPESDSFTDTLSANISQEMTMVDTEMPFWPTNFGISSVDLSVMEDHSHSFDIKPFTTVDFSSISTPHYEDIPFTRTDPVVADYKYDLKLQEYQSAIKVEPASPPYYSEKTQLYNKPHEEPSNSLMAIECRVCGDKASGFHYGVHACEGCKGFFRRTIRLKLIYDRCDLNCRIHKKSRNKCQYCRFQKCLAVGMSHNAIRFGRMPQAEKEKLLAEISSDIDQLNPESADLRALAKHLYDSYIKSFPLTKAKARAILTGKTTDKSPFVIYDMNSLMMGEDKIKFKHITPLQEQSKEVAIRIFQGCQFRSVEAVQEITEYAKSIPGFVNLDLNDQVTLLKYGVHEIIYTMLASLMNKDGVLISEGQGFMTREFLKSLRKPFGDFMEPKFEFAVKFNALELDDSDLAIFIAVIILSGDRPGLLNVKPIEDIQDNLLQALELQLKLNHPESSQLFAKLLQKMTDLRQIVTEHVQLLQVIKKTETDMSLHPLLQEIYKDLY

Experiment [14] concerns the target Retinoic acid receptor alpha (Homo sapiens) (UniProt P10276). The experiment in a line: ATG_RARa_TRANS: Attagene TRANS-FACTORIAL HepG2 Assay for human Retinoic Acid Receptor alpha (RARa) (AID 2283005; active = hit-call score of the fitted dose curve at least 0.9, where 1 is the maximum). The method, boiled down: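 Reporter transcripts, measured by RT-PCR with fluorescent labeling and capillary electrophoresis after 24 h dosing, reflect activity of an exogenous human RARa–GAL4 fusion in transiently transfected HepG2. Fitted for increase relative to DMSO.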

The target in experiment [15] is human RAR-related Orphan Receptor beta (RORb), RORB (gene 6096) (UniProt Q92753). The experiment can be described thus: ATG_RORb_TRANS: Attagene TRANS-FACTORIAL HepG2 Assay for human RAR-related Orphan Receptor beta (RORb) (AID 2283010; active = hit-call score of the fitted dose curve at least 0.9, where 1 is the maximum). The method, boiled down: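 Read-out is reporter mRNA induction, quantified by RT-PCR with fluorescent capillary electrophoresis, 24 h post-dose in transiently transfected HepG2 expressing exogenous NR-Gal4 chimera. Activity fitted upward versus DMSO.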
human RAR-related Orphan Receptor beta (RORb), RORB (gene 6096), sequence (Q92753 whole entry, looked up, the tested form may be a part): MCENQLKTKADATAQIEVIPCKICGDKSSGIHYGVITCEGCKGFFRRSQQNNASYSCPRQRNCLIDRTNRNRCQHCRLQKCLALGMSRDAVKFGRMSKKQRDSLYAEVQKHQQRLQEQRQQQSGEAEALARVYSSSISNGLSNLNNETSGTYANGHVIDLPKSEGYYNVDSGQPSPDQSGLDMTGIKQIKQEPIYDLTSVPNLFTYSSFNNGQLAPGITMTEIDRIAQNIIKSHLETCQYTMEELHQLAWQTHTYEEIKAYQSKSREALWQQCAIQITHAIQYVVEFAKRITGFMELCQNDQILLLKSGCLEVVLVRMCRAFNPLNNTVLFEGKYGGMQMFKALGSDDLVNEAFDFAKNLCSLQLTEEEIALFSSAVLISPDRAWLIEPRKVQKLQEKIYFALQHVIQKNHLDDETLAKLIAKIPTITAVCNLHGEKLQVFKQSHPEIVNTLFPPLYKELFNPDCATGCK

For experiment [16], the target named is human Thyroid Receptor alpha (THRa1), THRA (gene 7067) (UniProt P10827). The experiment can be described thus: ATG_THRa1_TRANS: Attagene TRANS-FACTORIAL HepG2 Assay for human Thyroid Receptor alpha (THRa1) (AID 2283014; active = hit-call score of the fitted dose curve at least 0.9, where 1 is the maximum). The method, boiled down: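 HepG2 cells transiently transfected with chimeric NR-Gal4 and GAL4-UAS reporter units, dosed 24 h. Reporter mRNA quantified by RT-PCR, fluorescent labeling, HpaI digestion and capillary electrophoresis; gain-of-signal fit versus DMSO.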
human Thyroid Receptor alpha (THRa1), THRA (gene 7067), sequence (P10827 whole entry, looked up, the tested form may be a part): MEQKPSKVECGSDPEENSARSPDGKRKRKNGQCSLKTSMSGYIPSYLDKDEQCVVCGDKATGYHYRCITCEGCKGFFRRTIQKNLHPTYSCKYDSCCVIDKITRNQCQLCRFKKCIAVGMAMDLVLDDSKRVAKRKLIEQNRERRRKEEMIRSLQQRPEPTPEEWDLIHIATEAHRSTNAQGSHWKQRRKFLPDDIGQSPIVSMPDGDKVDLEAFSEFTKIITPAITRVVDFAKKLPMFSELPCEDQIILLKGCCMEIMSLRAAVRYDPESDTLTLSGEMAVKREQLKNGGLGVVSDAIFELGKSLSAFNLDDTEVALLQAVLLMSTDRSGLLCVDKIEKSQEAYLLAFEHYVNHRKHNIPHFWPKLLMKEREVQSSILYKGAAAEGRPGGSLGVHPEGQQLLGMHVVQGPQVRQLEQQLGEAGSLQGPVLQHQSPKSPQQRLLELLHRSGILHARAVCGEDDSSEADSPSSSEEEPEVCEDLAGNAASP

The target of experiment [17] is human Peroxisome Proliferator-activated Receptor alpha (PPARa), PPARA (gene 5465) (UniProt Q07869). The experiment in a line: ATG_PPARa_TRANS: Attagene TRANS-FACTORIAL HepG2 Assay for human Peroxisome Proliferator-activated Receptor alpha (PPARa) (AID 2283001; active = hit-call score of the fitted dose curve at least 0.9, where 1 is the maximum). The method in brief:
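Reporter transcripts quantified by RT-PCR plus capillary electrophoresis after 24 h treatment, fitted upward relative to DMSO. Cells: human HepG2 transiently carrying multiple GAL4-UAS reporter units driven by NR-Gal4 chimeras.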

The target in experiment [18] is human Retinoic Acid Receptor beta (RARb), RARB (gene 5915) (UniProt P10826). The experiment can be described thus: ATG_RARb_TRANS: Attagene TRANS-FACTORIAL HepG2 Assay for human Retinoic Acid Receptor beta (AID 2283004; active = hit-call score of the fitted dose curve at least 0.9, where 1 is the maximum). The method in brief: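 HepG2 cells were transiently transfected with GAL4-UAS reporter units that report activity of exogenous chimeric NR-Gal4 proteins, then exposed to compound for 24 h. Reporter mRNA was quantified by RT-PCR with capillary electrophoresis fluorescence, as gain of signal over DMSO.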

For experiment [19], the target named is human Retinoic Acid Receptor gamma (RARg), RARG (gene 5916) (UniProt P13631). The experiment in a line: ATG_RARg_TRANS: Attagene TRANS-FACTORIAL HepG2 Assay for human Retinoic Acid Receptor gamma (RARg) (AID 2283009; active = hit-call score of the fitted dose curve at least 0.9, where 1 is the maximum). The method in brief: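 Transactivation of exogenous RARg-Gal4 fusion measured as reporter transcript induction after 24 h in transfected HepG2 cells. RNA reverse-transcribed, amplified, fluorescently labeled and resolved by capillary electrophoresis; increase relative to DMSO.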

Values joined by “and” are separate entries in the source; they are usually repeats but may differ in a detail not shown here. Equal entries are not always repeated. Inconclusive results are not listed. Some structures have more than one record in an assay (separate samples or runs), and their calls can disagree. Active and inactive are the calls of the source. Rule for the calls, unless noted: active = hit-call score of the fitted dose curve at least 0.9, where 1 is the maximum; inactive = score below 0.9.

human Retinoid X Receptor beta (RXRb), RXRB (gene 6257), sequence (P28702 whole entry, looked up, the tested form may be a part): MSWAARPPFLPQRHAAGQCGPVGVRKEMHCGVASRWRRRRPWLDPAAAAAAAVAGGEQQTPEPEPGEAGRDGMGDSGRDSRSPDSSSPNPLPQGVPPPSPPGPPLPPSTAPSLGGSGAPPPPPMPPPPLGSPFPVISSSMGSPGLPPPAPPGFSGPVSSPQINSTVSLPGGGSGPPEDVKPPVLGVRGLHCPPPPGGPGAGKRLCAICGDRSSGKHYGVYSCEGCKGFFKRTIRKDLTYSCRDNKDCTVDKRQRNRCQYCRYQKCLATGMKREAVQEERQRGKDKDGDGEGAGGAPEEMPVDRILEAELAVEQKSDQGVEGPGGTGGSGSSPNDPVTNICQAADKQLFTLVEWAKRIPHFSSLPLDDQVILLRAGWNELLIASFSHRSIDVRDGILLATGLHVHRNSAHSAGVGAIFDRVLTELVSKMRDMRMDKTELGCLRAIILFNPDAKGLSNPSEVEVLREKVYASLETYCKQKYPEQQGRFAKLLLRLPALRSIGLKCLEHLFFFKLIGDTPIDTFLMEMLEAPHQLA
human RAR-related Orphan Receptor gamma (RORg), RORC (gene 6097), sequence (P51449 whole entry, looked up, the tested form may be a part): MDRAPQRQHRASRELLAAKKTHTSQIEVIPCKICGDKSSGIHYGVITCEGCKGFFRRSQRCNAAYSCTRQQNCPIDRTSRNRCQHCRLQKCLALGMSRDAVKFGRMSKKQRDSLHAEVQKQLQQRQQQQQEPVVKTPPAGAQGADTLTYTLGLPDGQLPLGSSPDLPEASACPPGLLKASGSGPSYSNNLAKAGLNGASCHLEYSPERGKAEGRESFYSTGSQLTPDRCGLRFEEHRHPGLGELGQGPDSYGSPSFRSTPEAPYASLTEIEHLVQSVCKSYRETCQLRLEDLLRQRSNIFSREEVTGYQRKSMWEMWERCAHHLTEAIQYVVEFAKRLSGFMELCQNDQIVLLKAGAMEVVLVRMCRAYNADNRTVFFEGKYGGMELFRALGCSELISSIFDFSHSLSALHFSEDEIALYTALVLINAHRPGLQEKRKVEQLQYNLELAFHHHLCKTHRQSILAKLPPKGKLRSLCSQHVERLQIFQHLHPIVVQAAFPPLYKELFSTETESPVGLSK
human Peroxisome Proliferator-activated Receptor delta (PPARd), PPARD (gene 5467), sequence (Q03181 whole entry, looked up, the tested form may be a part): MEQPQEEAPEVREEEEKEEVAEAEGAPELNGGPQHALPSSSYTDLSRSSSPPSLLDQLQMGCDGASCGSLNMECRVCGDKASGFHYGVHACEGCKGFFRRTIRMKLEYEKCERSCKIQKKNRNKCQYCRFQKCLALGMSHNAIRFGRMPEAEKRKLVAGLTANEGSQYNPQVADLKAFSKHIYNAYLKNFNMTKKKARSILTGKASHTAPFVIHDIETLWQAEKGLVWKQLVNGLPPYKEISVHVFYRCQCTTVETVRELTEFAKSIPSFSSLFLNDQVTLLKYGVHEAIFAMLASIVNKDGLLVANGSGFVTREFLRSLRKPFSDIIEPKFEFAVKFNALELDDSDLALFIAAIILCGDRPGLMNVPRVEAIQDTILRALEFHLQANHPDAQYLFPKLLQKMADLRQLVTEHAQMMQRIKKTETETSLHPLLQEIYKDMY
Retinoic acid receptor RXR-alpha (Homo sapiens), sequence (P19793 whole entry, looked up, the tested form may be a part): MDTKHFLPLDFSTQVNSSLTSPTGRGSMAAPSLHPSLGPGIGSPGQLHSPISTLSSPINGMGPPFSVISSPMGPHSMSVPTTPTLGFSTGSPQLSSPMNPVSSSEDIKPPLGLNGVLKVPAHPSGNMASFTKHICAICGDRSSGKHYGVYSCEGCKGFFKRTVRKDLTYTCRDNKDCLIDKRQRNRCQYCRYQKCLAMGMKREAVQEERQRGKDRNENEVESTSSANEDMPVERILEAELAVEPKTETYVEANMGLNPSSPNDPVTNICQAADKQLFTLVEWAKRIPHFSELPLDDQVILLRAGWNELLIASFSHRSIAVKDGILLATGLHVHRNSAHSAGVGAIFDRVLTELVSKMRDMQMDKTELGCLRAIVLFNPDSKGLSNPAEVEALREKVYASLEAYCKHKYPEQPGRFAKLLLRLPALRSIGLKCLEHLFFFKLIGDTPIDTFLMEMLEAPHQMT
Nuclear receptor subfamily 1 group I member 2 (Homo sapiens), sequence (O75469 whole entry, looked up, the tested form may be a part): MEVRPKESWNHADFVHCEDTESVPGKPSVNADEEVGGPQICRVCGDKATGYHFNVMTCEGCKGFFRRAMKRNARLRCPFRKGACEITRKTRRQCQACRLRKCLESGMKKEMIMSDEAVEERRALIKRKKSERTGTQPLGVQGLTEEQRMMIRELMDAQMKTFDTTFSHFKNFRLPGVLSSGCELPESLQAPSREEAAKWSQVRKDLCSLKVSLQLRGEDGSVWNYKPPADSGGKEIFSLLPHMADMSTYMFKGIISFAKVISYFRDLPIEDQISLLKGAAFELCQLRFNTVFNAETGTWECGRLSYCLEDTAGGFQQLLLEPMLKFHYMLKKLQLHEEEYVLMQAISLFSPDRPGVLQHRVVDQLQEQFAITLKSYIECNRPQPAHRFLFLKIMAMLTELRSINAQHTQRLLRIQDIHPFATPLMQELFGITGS
E-selectin (Homo sapiens), sequence (P16581 whole entry, looked up): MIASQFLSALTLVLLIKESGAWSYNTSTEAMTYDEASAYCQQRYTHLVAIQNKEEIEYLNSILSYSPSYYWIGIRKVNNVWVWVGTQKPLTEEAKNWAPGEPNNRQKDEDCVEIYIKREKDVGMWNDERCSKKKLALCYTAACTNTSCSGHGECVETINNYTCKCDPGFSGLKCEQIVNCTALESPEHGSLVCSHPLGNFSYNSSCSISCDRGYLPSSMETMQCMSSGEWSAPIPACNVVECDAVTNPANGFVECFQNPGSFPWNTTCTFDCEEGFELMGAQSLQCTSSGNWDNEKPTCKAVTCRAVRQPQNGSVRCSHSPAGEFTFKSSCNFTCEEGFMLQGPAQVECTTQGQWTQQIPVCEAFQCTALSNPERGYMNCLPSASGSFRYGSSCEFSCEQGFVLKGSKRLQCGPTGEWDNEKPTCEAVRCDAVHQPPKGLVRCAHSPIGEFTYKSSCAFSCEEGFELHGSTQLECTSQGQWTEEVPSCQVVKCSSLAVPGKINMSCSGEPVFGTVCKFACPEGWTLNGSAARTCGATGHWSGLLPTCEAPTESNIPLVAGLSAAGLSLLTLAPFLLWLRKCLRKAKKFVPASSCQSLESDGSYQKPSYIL
human Peroxisome Proliferator-activated Receptor alpha (PPARa), PPARA (gene 5465), sequence (Q07869 whole entry, looked up, the tested form may be a part): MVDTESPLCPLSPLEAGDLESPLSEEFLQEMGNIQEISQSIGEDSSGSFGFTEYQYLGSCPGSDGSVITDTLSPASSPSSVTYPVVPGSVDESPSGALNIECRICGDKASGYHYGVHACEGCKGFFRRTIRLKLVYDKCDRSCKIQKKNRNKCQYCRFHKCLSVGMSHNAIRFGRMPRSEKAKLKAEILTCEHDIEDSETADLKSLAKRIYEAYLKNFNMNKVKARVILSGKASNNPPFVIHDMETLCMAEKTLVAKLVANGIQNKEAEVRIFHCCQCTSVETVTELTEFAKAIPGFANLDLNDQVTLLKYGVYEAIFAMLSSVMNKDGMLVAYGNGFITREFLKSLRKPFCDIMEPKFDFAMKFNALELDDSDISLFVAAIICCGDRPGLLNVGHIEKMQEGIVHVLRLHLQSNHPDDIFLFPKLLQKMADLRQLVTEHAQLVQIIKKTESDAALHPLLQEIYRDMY

In the case of `CC(C)CCCC(C)(C)O`, the result in experiment [1], in [2], in experiment [3], in [4], in experiment [5] and in experiment [6] was inactive. For the same compound, the call in experiment [7], in experiment [8], in experiment [9], in [10], in experiment [11] and in experiment [12] was inactive.

Take `CC=CC(=O)C1=C(C)C=CCC1(C)C`: the result in [1], in [3], in [4], in [13], in experiment [5] and in experiment [6] was inactive. For the same compound, the compound was classed as inactive in experiment [8], in experiment [9], in [10], in experiment [11] and in experiment [12].

On to `C=C(C)C(N)=O`, for which the outcome in experiment [1], in experiment [3], in experiment [14], in experiment [4], in experiment [15] and in experiment [16] was inactive. Further, the result in experiment [9], in experiment [10], in experiment [11] and in experiment [12] was inactive.

As to `CC1(C)[C@H](C=C(Cl)Cl)[C@H]1C(=O)OCc1cccc(Oc2ccccc2)c1`, the outcome in experiment [1], in [2], in experiment [3], in [4], in [7] and in [8] was inactive. Further, the call in [16], in experiment [9], in experiment [10], in experiment [11] and in experiment [12] was inactive. Besides, the AC50 in experiment [5] is 1.99 µM (active).

With `COc1ccccc1NC(=O)CC(C)=O`, the outcome in [1], in [17], in [2], in experiment [3], in [4] and in [13] was inactive. Besides, the compound was classed as inactive in experiment [15], in [7], in [8], in [9], in experiment [10] and in experiment [11]. In experiment [12], the result was inactive. Also, the AC50 in [5] is 37 µM (active).

Take `C#C[C@]1(O)CC[C@H]2[C@@H]3CCc4cc(O)ccc4[C@H]3CC[C@@]21C`: the outcome in experiment [1], in experiment [2], in [3], in experiment [18], in experiment [14] and in [13] was inactive. Besides, the compound was called inactive in experiment [5], in experiment [19], in experiment [15], in experiment [6], in experiment [7] and in experiment [8]. The call in experiment [16], in experiment [10] and in experiment [11] was inactive. Further, the concentration at half-maximal activity (AC50) is 4.5 µM (active) in [4]; 2.7 µM (active) and 4.39 µM (active) and 6.57 µM (active) in experiment [5]; 5.36 µM (active) in experiment [9]; 6.67 µM (active) in experiment [12].

As to `O=C1OC2(c3ccc(O)cc3Oc3cc(O)ccc32)c2ccccc21`, the result in experiment [1], in experiment [17], in experiment [2], in experiment [3], in experiment [13] and in experiment [15] was inactive. The result in [6], in experiment [7], in [16], in [9], in experiment [10] and in [11] was inactive. The AC50 is 20 µM (active) in [4], 0.896 µM (active) in [5] and 20 µM (active) in experiment [12].

In the case of `CCCCN(CCO)CCO`, the outcome in [1], in experiment [17], in [3], in experiment [4], in [15] and in experiment [7] was inactive. Moreover, the outcome in [16], in [9], in experiment [10], in experiment [11] and in experiment [12] was inactive.

As a reminder, the AC50 is the concentration at which the activity in the assay is half-maximal.
